Screening results as filed in PubChem BioAssay.
Most compounds without a hit are left out; they make up all but 5.9% or so of the library.
GLP1R cytotox – cytotoxicity counter-screen for GLP-1 receptor inverse agonists; HEK293 cAMP-luciferase reporter cells, luminescence, 24 h; Potency, µM (titrated, usually from 38.3 µM), most hits filed as inhibitors; 410,000 compounds, 0.13% hits; AID 624418;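 also: loss of luciferase light is scored as toxicity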
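Quantitative HTS format, 1536 wells, 200 cells/uL seeded. Compounds: 23 nL, 24 h, 37 °C. Detection: luciferase reagent, luminescence at 12 min RT; decreased signal taken as cytotoxic.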
Gal4-VP16 FLuc – counter-screen for ROR gamma inhibitors: Gal4-VP16 reporter; Drosophila S2 Gal4-VP16 UAS-luciferase, luminescence, 20 h; Potency, µM (titrated, usually from 53.6 µM), hits mostly inhibitors; AID 2546; 310,000 compounds, 3.5% hits;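 also: Gal4-VP16 expression switched on by copper sulfate through the metallothionein promoter; nearly all actives have a fitted effect of over 50% in size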
GLP1R ag – activates the human GLP-1 receptor; P43220; HEK293 GLP-1R CRE-luciferase, luminescence, 4-6 h; cells express a hypersensitive GLP-1R form; Potency, µM (titrated, usually from 45.6 µM), hits mostly activators; 380,000 compounds, 0.007% hits
Target sequence (P43220 whole entry, looked up): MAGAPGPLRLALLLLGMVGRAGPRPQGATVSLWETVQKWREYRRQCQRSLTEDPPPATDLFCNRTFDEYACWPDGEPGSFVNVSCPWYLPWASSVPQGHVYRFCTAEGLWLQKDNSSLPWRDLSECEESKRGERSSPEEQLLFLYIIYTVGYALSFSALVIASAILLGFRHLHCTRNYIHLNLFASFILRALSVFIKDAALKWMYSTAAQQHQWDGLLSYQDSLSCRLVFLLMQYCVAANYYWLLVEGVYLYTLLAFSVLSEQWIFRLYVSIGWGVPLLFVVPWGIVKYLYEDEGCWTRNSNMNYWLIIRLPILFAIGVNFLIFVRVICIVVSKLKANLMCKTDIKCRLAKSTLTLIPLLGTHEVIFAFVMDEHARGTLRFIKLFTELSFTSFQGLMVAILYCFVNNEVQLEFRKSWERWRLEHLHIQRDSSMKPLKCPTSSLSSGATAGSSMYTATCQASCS
RORg inh – ROR gamma (mouse) transcription inhibition; P51450; 310,000 compounds, 5.4% hits; AID 2551; Potency, µM (highest dose often 53.6 µM), actives largely listed as inhibitors; Drosophila S2 Gal4-RORgamma UAS-luciferase reporter, 20 h; also: nearly all actives have a fitted effect of over 60% in size
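Stably transfected Drosophila Schneider cells are the test system, with ROR gamma fused to Gal4 and luciferase under UAS control; luminescence is read after 20 hr of 700 uM copper sulfate induction at ambient temperature.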
GLP1R inv ag – GLP-1 receptor (human) inverse agonism; HEK293 GLP-1R CRE-luciferase, luminescence, 24 h; GLP-1R form is constitutively active; 410,000 compounds, 1.6% hits; Potency, µM (doses to about 38.3 µM), actives largely listed as inhibitors; P43220; AID 624417; also: nearly all actives have a fitted effect of over 55% in size
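GLP-1R inverse agonism mode: basal reporter luminescence in engineered HEK293 cells measured after one day of compound exposure at 37 deg C, with a 12 min room-temperature detection step.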
Large screens that a line does not name were inactive; ! = not confirmed by another sample. Calls follow the shape of the dose curve; as a rule, active = well fitted curve in the direction sought with a large enough effect; inconclusive = small, poorly fitted or top-dose-only effect, or another doubt; inactive = no such curve, though single readings can be large; an effect the other way counts as inactive or inconclusive.

O=C(O)c1ccccc1SC1CC(=O)N(c2ccc3c(c2)OCO3)C1=O (stereo unspecified)	Gal4-VP16 FLuc inconclusive, RORg inh 3.2µM
Cc1cc(C)c(OCCN(C)C)c(Cl)c1	none
Cc1ccc(C(=O)NNC(=O)c2ccc3ccccc3c2O)cc1	Gal4-VP16 FLuc 10µM, RORg inh 14µM, GLP1R inv ag inconclusive
CCN(CC)c1ccc(/C=N/NC(=O)OC)c(O)c1	Gal4-VP16 FLuc inconclusive, RORg inh inconclusive
CCCCCC(=O)NN1C(=S)N(c2ccc(OC)cc2)C(=O)C1CC(=O)Nc1ccccc1 (stereo unspecified)	none
CCOC(=O)/C=C/C(=O)OCC(=O)N1CCN(C(=O)c2ccco2)CC1	Gal4-VP16 FLuc inconclusive, RORg inh 11µM
Oc1ccc(Cl)cc1C1=NNC(c2cc(Br)cc3c2OCOC3)C1 (stereo unspecified)	Gal4-VP16 FLuc inconclusive, RORg inh 7.9µM, GLP1R inv ag inconclusive
CC(=O)Nc1ccc(SCC(=O)c2cc(C)n(Cc3cccs3)c2C)cc1	Gal4-VP16 FLuc inconclusive
Cc1ccc(-c2nc3ccccc3[nH]2)cc1NC(=O)c1ccc2c(c1)OCO2	GLP1R cytotox inconclusive, GLP1R inv ag inconclusive
O=C(c1ccc2c(c1)OCO2)N1CCC2(CC1)Oc1ccc(Cl)cc1C(=O)C21CC(c2ccccc2)=NO1 (stereo unspecified)	GLP1R cytotox 4.5µM
CCC1Oc2ccc(C)cc2N(CC(=O)N(Cc2ccc(C)o2)C2CCCC2)C1=O (stereo unspecified)	Gal4-VP16 FLuc inconclusive, RORg inh inconclusive, GLP1R inv ag 4.5µM
S=C(NC1CCCCC1)N1CCc2[nH]c3ccccc3c2C1	GLP1R inv ag inconclusive
S=c1[nH]nc(-c2ccncc2)n1/N=C/C=C/c1ccccc1	RORg inh 2.8µM
O=C(OCc1cc(=O)n2nc(C3CCCCC3)sc2n1)c1ccc(F)cc1	none (no result: Gal4-VP16 FLuc, GLP1R ag, RORg inh)
O=C1C2CCCN2C(c2ccccc2)N1c1nccs1 (stereo unspecified)	RORg inh 5.6µM
O=C(C1=COCCO1)N1CCN(C(c2ccccc2)c2ccccc2)CC1	GLP1R inv ag 10µM
CCCCOc1cc(C[C@@H]2CNC(=O)N2)ccc1OC	none (no result: GLP1R cytotox, GLP1R ag, GLP1R inv ag)
Cc1cccc(C(=O)Oc2ccc(/C=N/O)cc2)c1	Gal4-VP16 FLuc 2µM, RORg inh 5.6µM
CCOc1ccc(C2c3c(oc4ccc(C)cc4c3=O)C(=O)N2c2nc(C)c(C)s2)cc1OC (stereo unspecified)	none (no result: Gal4-VP16 FLuc, GLP1R ag, RORg inh)
Cc1ccc(C)c(NC(=O)CSc2nccn2-c2cccc(C)c2C)c1	GLP1R inv ag 13µM (no result: Gal4-VP16 FLuc, GLP1R ag, RORg inh)
COc1ccc(-c2nnn(CCC(=O)O)n2)cc1	RORg inh 2.2µM
Cc1cc(C)nc(N/N=C/c2ccccc2OCc2cccc(Br)c2)n1	GLP1R cytotox 4µM, Gal4-VP16 FLuc 35µM, RORg inh 50µM, GLP1R inv ag 3.5µM
COc1ccc(-c2cc(C(F)(F)F)nc(SCC(=O)NCCc3ccc(OC)c(OC)c3)n2)cc1	none (no result: Gal4-VP16 FLuc, RORg inh)
COc1ccc2ccccc2c1C1NC(=O)NC(C)=C1[N+](=O)[O-] (stereo unspecified)	Gal4-VP16 FLuc 11µM
CCc1nn2c(=O)cc(COC(=O)c3ccco3)nc2s1	none (no result: Gal4-VP16 FLuc, GLP1R ag, RORg inh)
COc1ccc(-c2nnc(NC(=O)Cc3ccccc3)o2)cc1	Gal4-VP16 FLuc 2.8µM, RORg inh 1.6µM
O=C1C(=C2CCCCC2)SC(=S)N1Cc1ccco1	GLP1R cytotox inconclusive, RORg inh 13µM, GLP1R inv ag inconclusive
C(=N\Nc1nc2ccccc2[nH]1)/c1c[nH]c2ccccc12	GLP1R cytotox inconclusive, Gal4-VP16 FLuc 10µM, RORg inh 3.5µM, GLP1R inv ag inconclusive
c1ccc(-n2cnnn2)cc1	none (no result: GLP1R cytotox, Gal4-VP16 FLuc, RORg inh, GLP1R inv ag)
CC(C)Oc1ccc(C(=O)CCN2CCOCC2)cc1	none (no result: Gal4-VP16 FLuc, RORg inh)
CCn1ncc(CN2CCCC(C(=O)Nc3cccc(-c4cc5ccccc5[nH]4)c3)C2)c1C (stereo unspecified)	GLP1R cytotox inconclusive, GLP1R inv ag 3.55µM
O=C(CN1CCN(Cc2ccc(F)cc2Cl)S1(=O)=O)Nc1ccc(F)cc1	none (no result: Gal4-VP16 FLuc, GLP1R ag, RORg inh)
C/C(=N/O)c1c(O)c(C)c(-c2ccccc2)n(-c2ccccc2)c1=O	Gal4-VP16 FLuc 5.6µM, RORg inh 5.6µM
COc1ccc(-n2nc(C(=O)N3CCCCC3C)c3c4ccccc4n(C)c3c2=O)cc1Cl (stereo unspecified)	none (no result: Gal4-VP16 FLuc, GLP1R ag, RORg inh)
Fc1ccc(-c2noc3ncnc(NCCc4ccccc4)c23)cc1	none (no result: Gal4-VP16 FLuc, GLP1R ag, RORg inh)
CCc1cccc(NC(=O)CS(=O)Cc2nc(-c3ccc(C)cc3)oc2C)c1 (stereo unspecified)	RORg inh 11µM, GLP1R inv ag inconclusive
COc1ccccc1/C=C/C(=O)NC(=S)N(C)C1CCCCC1	GLP1R cytotox inconclusive, Gal4-VP16 FLuc 3.2µM, RORg inh inconclusive
CCOc1ccc(NC(=S)NN2CCN(C)CC2)cc1	none
CCCCOC(=O)c1ccc(NC(=O)CSc2nc3c(c(=O)[nH]2)CCCC3)cc1	none (no result: Gal4-VP16 FLuc, GLP1R ag, RORg inh)
COc1ccc(C2CC(c3ccccc3)Oc3cc4c(cc32)OCO4)cc1 (stereo unspecified)	none (no result: GLP1R cytotox, GLP1R ag, GLP1R inv ag)
CCOC(=O)C(=N/O)/C(C)=N/NC(=O)C(=O)Nc1cc(Cl)ccc1Cl	Gal4-VP16 FLuc 22µM, RORg inh 11µM
C=CCNc1nnc(Cl)c2ccccc12	none
c1ccc(-c2nc(-c3cccc4ccccc34)c(Nc3ccc4ccccc4c3)o2)cc1	RORg inh 5.6µM (no result: GLP1R cytotox, GLP1R ag, GLP1R inv ag)
COc1ccc(NC(=O)CC2C(=O)N(c3ccc(F)cc3)C(=S)N2NC(=O)c2ccccc2)cc1 (stereo unspecified)	Gal4-VP16 FLuc inconclusive, RORg inh 13µM
CC(C)NCC(O)COC1CCC(C(C)(C)C)CC1 (stereo unspecified)	GLP1R cytotox inconclusive, GLP1R inv ag 7.1µM
O=C(Cc1cccs1)N1CCN(c2nc(-c3ccc(Cl)cc3)cs2)CC1	Gal4-VP16 FLuc inconclusive, RORg inh 12.6µM
CC1(C)SC2[C@@H](N=CN3CCCCCC3)C(=O)N2[C@H]1C(=O)O (stereo partly specified)	none (no result: GLP1R cytotox, GLP1R inv ag)
CCOC(=O)C(NCc1ccc(F)cc1)(NC(=O)c1ccccc1)C(F)(F)F (stereo unspecified)	GLP1R inv ag inconclusive
CNC(=S)N1N=C(c2ccc(OC)cc2)CC1c1ccc(Cl)cc1Cl (stereo unspecified)	GLP1R inv ag inconclusive
Oc1c(Cl)cc(Cl)cc1C=Nc1ccc2c(c1)OCCO2	RORg inh 14µM
CCOc1ccc(Nc2c3c(nc4ncnn24)CC(C)CC3)cc1 (stereo unspecified)	none
Cc1cc(=O)[nH]c2c(N=Nc3ccc(O)cc3)c(N)nn12	Gal4-VP16 FLuc inconclusive, RORg inh inconclusive
C=C(C)CN(CC)c1nc(N)c2c(N)nc3c(c2c1C#N)CC(=O)N3C12CC3CC(CC(C3)C1)C2	GLP1R inv ag inconclusive
CCOc1ccc(NC(=S)Nc2ccccc2C2(C)CC2)cc1	GLP1R cytotox inconclusive, Gal4-VP16 FLuc inconclusive, RORg inh 7.9µM, GLP1R inv ag inconclusive
C[C@H](c1ccccc1)N1C[C@H](COCc2ccccc2)Oc2cc(N3CC[C@H](O)C3)ccc2S1(=O)=O	GLP1R inv ag 10µM (no result: Gal4-VP16 FLuc, RORg inh)
C=CS(=O)(=O)N(Cc1ccc(Cl)c(Cl)c1)C[C@@H](O)CO	GLP1R cytotox inconclusive, GLP1R inv ag 6.3µM (no result: Gal4-VP16 FLuc, RORg inh)
